# Unmarked numbers belong to inactive results. Calls of active or inactive are those of the source. The call rests on the fitted dose curve; in most records, active means well fitted curve in the direction sought with a large enough effect in the repeat runs; inconclusive means weak or mixed curves; inactive means flat fitted curve, though single readings scatter.
# Assay: qHTS assay to test for compound auto fluorescence at 535 nm (green) in HEK293 cells (AID 720680)
# Conditions: green autofluorescence 485/535 nm; series mostly up to 91.3 µM
# On the % scale 0 is the no-effect control and ±100 the full control effect.
row,Compound,outcome
1,C=CCN1C[C@H](C)N([C@H](c2ccc(C(=O)N(CC)CC)cc2)c2cccc(OC)c2)C[C@H]1C,inactive
2,O=C(NC(=O)c1cc(F)c(F)cc1Cl)Nc1cc(F)ccc1N1CCC(C(=O)O)CC1,inactive
3,[Cl-].[Cl-].[Hg+2],inactive
4,CC(=O)OC(c1ccccc1)C(Cl)(Cl)Cl (centres undefined),inactive
5,Cc1ncc(C[n+]2csc(CCO)c2C)c(N)n1,inactive
6,CN1CC[C@]23c4c5ccc(O)c4O[C@H]2[C@@H](O)C=C[C@H]3[C@H]1C5,inactive
7,CCC(C)(C)O,inactive
8,CC(C)(C)N(NC(=O)c1ccc(Cl)cc1)C(=O)c1ccccc1,inactive
9,O=[N+]([O-])c1cc(Cl)c(Cl)cc1Cl,inactive
10,CN(C)c1ccc(N=O)cc1,inactive
11,CC1(C)[C@H](C(=O)O[C@H](C#N)c2cccc(Oc3ccccc3)c2)[C@@H]1C=C(Br)Br,inactive
12,CC(=O)NNc1ccccc1,inactive
13,CCCN(CCOc1c(Cl)cc(Cl)cc1Cl)C(=O)n1ccnc1,inactive
14,Nc1ccccc1C(=O)OCCc1ccccc1,inactive
15,O=C(O)COc1cc(Cl)c(Cl)cc1Cl,inactive
16,CN1C(=O)CN=C(c2ccccc2)c2cc([N+](=O)[O-])ccc21,inactive

row,Compound,outcome
1,O=S(=O)(c1ccccc1)c1ccccc1,inactive
2,CCNC(=O)NC(=O)/C(C#N)=N/OC,inactive
3,O=C(O)CCCOc1ccc(Cl)cc1Cl,inactive
4,C[Si](Cn1cncn1)(c1ccc(F)cc1)c1ccc(F)cc1,inactive
5,C[C@]12C=CC3=C4CCC(=O)C=C4CC[C@H]3[C@@H]1CC[C@@H]2O,inactive
6,FC(Cl)(Cl)C(F)(Cl)Cl,inactive
7,O=C(O)C(F)(F)C(F)(F)C(F)(F)C(F)(F)C(F)(F)C(F)(F)C(F)(F)C(F)(F)F,inactive
8,CCC1(C2=NCCN2)Cc2ccccc2O1 (centres undefined),inactive
9,CN1C[C@H](C(=O)N[C@]2(C)O[C@@]3(O)[C@@H]4CCCN4C(=O)[C@H](Cc4ccccc4)N3C2=O)C=C2c3cccc4[nH]cc(c34)C[C@H]21,inactive
10,C=C(C)C(=O)OCCCCOC(=O)C(=C)C,inactive
11,Cc1ccc(N)c(C)c1,inactive
12,COP(=O)(OC)OC(Br)C(Cl)(Cl)Br (centres undefined),inactive
13,CC[N+]1(CCOC(=O)C(O)(c2ccccc2)c2ccccc2)CCCCC1,inactive
14,O=CC=O,inactive
15,C[CH2][Hg][S]c1ccccc1C(=O)O,inactive
16,O=P(OCC(Br)CBr)(OCC(Br)CBr)OCC(Br)CBr (centres undefined),inactive

# Assay: qHTS assay to test for compound auto fluorescence at 460 nm (blue) in HEK293 cell free culture (AID 720681)
# Conditions: cell-free medium, autofluorescence 405/460 nm (blue); series mostly up to 91.3 µM
# Summary of the method: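 Blue fluorescence (Ex 405/Em 460 nm, triamterene-equivalent) was read immediately after pin transfer of compound or DMSO into medium (DMEM, 10% FBS) without cells.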
Compound,outcome,"fluorescence, % of fluorescent control"
CCC1(CCC(C)C)C(=O)NC(=O)NC1=O,inactive,
O=C(NC(=O)c1cc(F)c(F)cc1Cl)Nc1cc(F)ccc1N1CCC(C(=O)O)CC1,inactive,
[Cl-].[Cl-].[Hg+2],inactive,
Cc1ncc(C[n+]2csc(CCO)c2C)c(N)n1,inactive,
CN1CC[C@]23c4c5ccc(O)c4O[C@H]2[C@@H](O)C=C[C@H]3[C@H]1C5,inactive,
Nc1c(Br)cc(Br)c2c1C(=O)c1ccccc1C2=O,,-0.168% [at 18.6 µM]
CC(C)(C)N(NC(=O)c1ccc(Cl)cc1)C(=O)c1ccccc1,inactive,
O=[N+]([O-])c1cc(Cl)c(Cl)cc1Cl,inactive,
CN(C)c1ccc(N=O)cc1,inactive,
CC1(C)[C@H](C(=O)O[C@H](C#N)c2cccc(Oc3ccccc3)c2)[C@@H]1C=C(Br)Br,inactive,
CC(=O)NNc1ccccc1,inactive,
CCCN(CCOc1c(Cl)cc(Cl)cc1Cl)C(=O)n1ccnc1,inactive,
Nc1ccccc1C(=O)OCCc1ccccc1,inactive,
O=C(O)COc1cc(Cl)c(Cl)cc1Cl,inactive,
NP(N)(=O)NC(=O)c1ccc(F)cc1,inactive,
CN1C(=O)CN=C(c2ccccc2)c2cc([N+](=O)[O-])ccc21,inactive,

Compound,outcome,"fluorescence, % of fluorescent control"
O=S(=O)(c1ccccc1)c1ccccc1,inactive,
CCNC(=O)NC(=O)/C(C#N)=N/OC,inactive,
O=C(O)CCCOc1ccc(Cl)cc1Cl,inactive,
C[Si](Cn1cncn1)(c1ccc(F)cc1)c1ccc(F)cc1,inactive,
FC(Cl)(Cl)C(F)(Cl)Cl,inactive,
O=C(O)C(F)(F)C(F)(F)C(F)(F)C(F)(F)C(F)(F)C(F)(F)C(F)(F)C(F)(F)F,inactive,
O=C(O)C(O)C(O)C(=O)O (centres undefined),inactive,
Nc1ccc2c(c1)Cc1ccccc1-2,inactive,
CC(Oc1cc(Cl)c(Cl)cc1Cl)C(=O)O (centres undefined),inactive,
CN1C[C@H](C(=O)N[C@]2(C)O[C@@]3(O)[C@@H]4CCCN4C(=O)[C@H](Cc4ccccc4)N3C2=O)C=C2c3cccc4[nH]cc(c34)C[C@H]21,inactive,
C=C(C)C(=O)OCCCCOC(=O)C(=C)C,inactive,
Cc1ccc(N)c(C)c1,inactive,
COP(=O)(OC)OC(Br)C(Cl)(Cl)Br (centres undefined),inactive,
CC[N+]1(CCOC(=O)C(O)(c2ccccc2)c2ccccc2)CCCCC1,inactive,
O=CC=O,inactive,
O=P(OCC(Br)CBr)(OCC(Br)CBr)OCC(Br)CBr (centres undefined),inactive,

# Source: PubChem BioAssay (Tox21)
